Shiga inhibitor: A qHTS for Small Molecule Inhibitors of Shiga Toxin; AID 2315, 2010; inhibition, % at 38.7 µM; hit rate 9.2% among 290,000; Vero cells, Shiga toxin protein synthesis inhibition reporter; in the data active means inhibition mostly above about 28%, no sharp cut-off; inactive means mostly below about 43%; further: 0% is about no effect
Pf growth 96h: Primary qHTS for delayed death inhibitors of the malarial parasite plastid, 96 hour incubation. P. falciparum luciferase reporter growth, 96 h. Potency, µM (series often up to 28.7 µM), for the others: at the highest dose activity change, negative = inhibition, actives largely listed as inhibitors. hit rate 6.9% among 320,000. AID 504834, 2011; further: potency means the concentration at half of the fitted maximal effect; on the % scale 0 is the no-effect control and ±100 the full control effect
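Plates of compound plus infected erythrocytes (2% hematocrit, 0.05% parasitemia final) incubate 96 hours, 37 C, 5% CO2. Detection reagent added; reduced luminescence from the parasites' luciferase reporter flags inhibition.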
Pf growth 48h: Primary qHTS for delayed death inhibitors of the malarial parasite plastid, 48 hour incubation. P. falciparum luciferase growth in erythrocytes, 48 h. Potency, µM (series often up to 28.7 µM), for inactives: top-dose activity change, negative = inhibition, hits mostly inhibitors. hit rate 5.9% among 310,000; further: potency means the concentration at half of the fitted maximal effect; on the % scale 0 is the no-effect control and ±100 the full control effect
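Firefly luciferase activity from engineered P. falciparum reports growth; inhibitors lower the luminescent signal. Cultures contained 2% hematocrit erythrocytes at 0.1% final parasitemia.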
Cycloheximide cs: Cycloheximide Counterscreen for Small Molecule Inhibitors of Shiga Toxin | cell reporter, cycloheximide protein synthesis inhibition counterscreen | max response, % | hit rate 12% among 300,000 | AID 2314, 2010; in the data active means max response mostly above about 13%, no sharp cut-off; inactive means mostly below about 14%; further: read at 38.3 µM for the half of the compounds with a filed dose; 0% is about no effect
* = called active by the depositor; [ ] = dose if it differs, or a comment. In the library only some 21% were active in any assay of this set; here they are far more common. Unless noted, the call rests on the fitted dose curve; in most records, active means well fitted inhibition curve with a large enough effect; inconclusive means small, poorly fitted or top-dose-only effect, or another doubt; inactive means no such curve, though single readings can be large or run the other way.

How did CC(=O)Nc1ccc(NCc2ccc(C)s2)cc1 do in these assays?
Shiga inhibitor: 50*; Pf growth 96h: inconclusive; Pf growth 48h: 67%; Cycloheximide cs: 21*

What do the screens show for `CC(C)NC(=O)c1onc(CSc2ccc(F)c(F)c2)c1C(=O)O`?
Shiga inhibitor: -4; Pf growth 96h: inconclusive; Pf growth 48h: -2%; Cycloheximide cs: 6

How did COc1ccc(CCC(=O)N2CCN(c3ccc([N+](=O)[O-])cc3)CC2)cc1OC do in these assays?
Shiga inhibitor: -3; Pf growth 96h: inconclusive; Pf growth 48h: 0%; Cycloheximide cs: 1

How did Cn1c(=O)[nH]c2nnc(-c3ccc(Cl)c(Cl)c3)nc2c1=O do in these assays?
Shiga inhibitor: 50*; Pf growth 96h: 1.7µM*; Pf growth 48h: inconclusive; Cycloheximide cs: 25*

What do the screens show for `Cc1cnc(CN(C)C(=O)c2cc(COc3c(F)cccc3F)on2)[nH]1`?
Shiga inhibitor: -3; Pf growth 96h: -27%; Pf growth 48h: 4.1µM*; Cycloheximide cs: -2

How did c1ccc(-c2csc(-c3ccc(-c4csnn4)cc3)n2)cc1 do in these assays?
Shiga inhibitor: 17; Pf growth 96h: 160%; Pf growth 48h: 132%; Cycloheximide cs: 7

Results for COC(=O)c1ccc(CSc2nc3ccccc3[nH]2)o1 ?
Shiga inhibitor: 10; Pf growth 96h: 66%; Pf growth 48h: 35%; Cycloheximide cs: 11*

How did COCCn1c(=NC(=O)CSCC(=O)N2CCOCC2)sc2cc(C)ccc21 do in these assays?
Shiga inhibitor: 35; Pf growth 96h: -4%; Pf growth 48h: 13%; Cycloheximide cs: 9

Results for COc1cc(OC)c(C2N(c3cc(C)on3)C(=O)C3CCCN32)cc1OC (stereo not drawn) ?
Shiga inhibitor: -26; Pf growth 96h: 4.7µM*; Pf growth 48h: 3%; Cycloheximide cs: -2

How did CC1CCCN(C(=O)C(C)Sc2nc(-c3ccccc3)cc(C(F)(F)F)n2)C1 (stereo not drawn) do in these assays?
Shiga inhibitor: -17; Pf growth 48h: 2.6µM*; Cycloheximide cs: -3

How did O=C(Nc1ccc(Cc2ccncc2)cc1)c1ccc(N2CCOCC2)c([N+](=O)[O-])c1 do in these assays?
Shiga inhibitor: -12; Pf growth 96h: 18%; Pf growth 48h: 6%; Cycloheximide cs: -3

What do the screens show for `COc1ccc(Cl)cc1NC(=O)c1cnccn1`?
Shiga inhibitor: 20; Pf growth 96h: inconclusive; Pf growth 48h: 13%; Cycloheximide cs: 13*

Results for CC(C)(C)c1csc(NNC(=O)c2ccc(Br)cc2)n1 ?
Shiga inhibitor: 94*; Pf growth 96h: inconclusive; Pf growth 48h: 2.9µM*; Cycloheximide cs: 40*

How did CCCCOC(=O)C1=C(C)NC(=O)NC1c1ccccc1 (stereo not drawn) do in these assays?
Shiga inhibitor: -6; Pf growth 96h: 8.3µM*; Pf growth 48h: 6%; Cycloheximide cs: -4

Results for Cc1cc(S(=O)(=O)NC2CC(C)(C)NC(C)(C)C2)c(Cl)cc1Cl ?
Pf growth 96h: 68%; Pf growth 48h: inconclusive; Cycloheximide cs: -2

What do the screens show for `Cc1ccc(NC(=O)c2oc3c(c2C)C(=O)CC(C)(C)C3)cc1`?
Shiga inhibitor: -18; Pf growth 96h: 3%; Pf growth 48h: 5%; Cycloheximide cs: -2

What do the screens show for `COc1ccc(NC(=O)c2ccc(NCCCN3CCOCC3)c([N+](=O)[O-])c2)cc1`?
Shiga inhibitor: -8; Pf growth 96h: -3%; Pf growth 48h: inconclusive; Cycloheximide cs: 1

Results for COc1ccc(C(=O)Nc2ccccc2C(=O)NC(Cc2ccc(O)cc2)C(=O)NNC(=O)c2ccc(C)cc2)cc1 (stereo not drawn) ?
Shiga inhibitor: -6; Pf growth 96h: inconclusive; Pf growth 48h: inconclusive; Cycloheximide cs: 9

What do the screens show for `NC(N)=N/N=C/c1ccc(OCc2ccccc2Cl)cc1`?
Shiga inhibitor: -29; Pf growth 96h: 0.13µM*; Pf growth 48h: 0.15µM*; Cycloheximide cs: -15

What do the screens show for `Cc1cccc(Nc2nc(NCC3CCCO3)nc(N)c2[N+](=O)[O-])c1` (stereo not drawn)?
Shiga inhibitor: -7; Pf growth 96h: inconclusive; Pf growth 48h: 1%; Cycloheximide cs: -5

Results for CCCCc1ccc(NC(=S)N2CCC(O)CC2)cc1 ?
Shiga inhibitor: 32; Pf growth 96h: 412%; Pf growth 48h: 9%; Cycloheximide cs: 19

Results for Cc1nonc1NC(=O)OCCN1CCOC1=O ?
Shiga inhibitor: 4; Pf growth 96h: 6.6µM*; Pf growth 48h: inconclusive; Cycloheximide cs: -6

What do the screens show for `O=C(Nc1sc2c(c1C(=O)NC1CCCCC1)CCC2)c1ccco1`?
Shiga inhibitor: 26; Pf growth 96h: -12%[5.75 µM]; Pf growth 48h: 4%; Cycloheximide cs: 16

Results for O=C(O)c1ccc(Cn2nnc3sc4c(c3c2=O)CCCC4)cc1 ?
Shiga inhibitor: 167*; Pf growth 96h: -10%; Pf growth 48h: 58%; Cycloheximide cs: 41*

What do the screens show for `O=C(CS(=O)CC(=O)N(CC(=O)NC1CCCC1)c1ccccc1F)Nc1ccc(F)cc1` (stereo not drawn)?
Shiga inhibitor: -5; Pf growth 96h: inconclusive; Pf growth 48h: -6%; Cycloheximide cs: -4

How did Cc1cc(NC(=O)/C=C/c2ccc(Cl)cc2)no1 do in these assays?
Shiga inhibitor: 73*; Pf growth 96h: 45%; Pf growth 48h: inconclusive; Cycloheximide cs: 23*

What do the screens show for `O=S(=O)(Nc1ccc(-n2cnnn2)cc1)c1cccc(F)c1`?
Pf growth 96h: 1%; Pf growth 48h: inconclusive

Results for COC(=O)/C(=N\OCc1ccc(C#N)cc1)c1c(C)nn(C)c1C ?
Shiga inhibitor: 0; Pf growth 96h: -1%; Pf growth 48h: -4%; Cycloheximide cs: 1

How did CCc1ccc(NC(=O)CSc2nc(=O)n3cc(C)ccc3n2)cc1 do in these assays?
Pf growth 96h: 2%; Pf growth 48h: 21%

Results for N#Cc1ccccc1NC(=O)c1cc(=O)c2ccccc2o1 ?
Shiga inhibitor: 59*; Pf growth 96h: 266%; Pf growth 48h: 95%; Cycloheximide cs: 19

Results for COc1ccccc1CNC(=O)CN1C(=O)COc2ccc(S(=O)(=O)NC3CCCC3)cc21 ?
Shiga inhibitor: -10; Pf growth 96h: 37%; Pf growth 48h: 18%; Cycloheximide cs: 21*

Results for O=C(c1ccccc1)N1CCN(C(=O)c2nn3c(C(F)(F)F)cc(-c4ccco4)nc3c2Br)CC1 ?
Shiga inhibitor: 18; Pf growth 96h: 0%; Pf growth 48h: 10µM*; Cycloheximide cs: 3

What do the screens show for `Cc1ccc(NC(=O)CNC(=O)c2ccco2)c(Cl)c1`?
Shiga inhibitor: 47*; Pf growth 96h: 68%; Pf growth 48h: 64%; Cycloheximide cs: 25*

Results for C=CSc1sc(Cl)c(N2CCOCC2)c1[N+](=O)[O-] ?
Shiga inhibitor: 20; Pf growth 96h: 25%; Pf growth 48h: 8.3µM*; Cycloheximide cs: 15

What do the screens show for `COc1ccc(CCNC(=O)C/C(C)=N/NC(=O)C2CCCCC2)cc1OC`?
Shiga inhibitor: 2; Pf growth 96h: 8.3µM*; Pf growth 48h: -4%; Cycloheximide cs: 1

What do the screens show for `CC(Oc1ccc(Cl)cc1Cl)C(=O)Nc1ccc(N2CCN(C)CC2)cc1` (stereo not drawn)?
Shiga inhibitor: -12; Pf growth 96h: 69%; Pf growth 48h: 13µM*; Cycloheximide cs: -2

Bioassay records as filed in PubChem.
